High-throughput results (PubChem BioAssay)
S1P4 ag – human S1P4 receptor agonism. O95977. S1P4-expressing cell line, agonist reporter assay. activation, % at 4.98 µM. 220,000 compounds, 0.35% hits; in the data active = activation above about 11%;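 note: 0% = DMSO vehicle and 100% = reference agonist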
Target sequence (O95977 whole entry, looked up): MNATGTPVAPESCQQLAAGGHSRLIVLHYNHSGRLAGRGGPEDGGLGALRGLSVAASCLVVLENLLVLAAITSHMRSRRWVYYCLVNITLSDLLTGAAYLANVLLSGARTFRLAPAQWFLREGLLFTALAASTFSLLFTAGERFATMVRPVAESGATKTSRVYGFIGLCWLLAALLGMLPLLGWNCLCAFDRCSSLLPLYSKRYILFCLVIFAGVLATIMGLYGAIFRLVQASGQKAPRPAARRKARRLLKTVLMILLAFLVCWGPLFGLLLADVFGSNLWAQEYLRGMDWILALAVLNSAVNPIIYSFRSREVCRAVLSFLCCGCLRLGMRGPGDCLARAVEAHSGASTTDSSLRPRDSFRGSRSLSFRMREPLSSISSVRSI
CHOP inh – CHOP inhibition in unfolded protein response | inhibition, % at 10 µM | 220,000 compounds, 3.8% hits | CHO-K1 CHOP-promoter luciferase, tunicamycin-induced, 15-18 h;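 active = compounds that reduced the stress-induced luciferase reporter signal by more than about 70% of percent inhibition, limit read from the data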;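 note: 0% = tunicamycin plus vehicle and 100% = wells without tunicamycin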
S1P4 antag – antagonists of human S1P4 receptor; O95977; S1P4-expressing cells, antagonist mode, reporter read-out; inhibition, % at 4.98 µM; 220,000 compounds, 0.26% hits; AID 1510; in the data active = inhibition above about 29%;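 note: 0% = wells stimulated with agonist and 100% = vehicle wells without agonist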
Hsp70 act – transcriptional activators of Hsp70. 200,000 compounds, 0.04% hits. HeLa Hsp70 promoter luciferase reporter, luminescence; scaled: vehicle 0, proteasome-inhibitor control 100%. activation, % at 10 µM;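 active = activation above the mean across all tested compounds plus 3 SD, cutoff set per campaign, cut at about 5.5% in these data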;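 note: 100% = MG132 at 30 µM as the positive control and 0% = DMSO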
* marks the source's active call; other numbers are inactive results; / = no result shown. Compounds with a hit are over-represented: about 4.2% of the library has one in this group of screens.

SMILES	S1P4 ag	CHOP inh	S1P4 antag	Hsp70 act
N#Cc1ccc(-c2cccnc2)nc1SCc1ccc(Cl)cc1Cl	-1	28	0	0
CC(=O)NCCC(=O)NCc1ccc(F)cc1	-1	-16	12	0
c1ccc(-c2noc(CN3CCN(c4ccccc4)CC3)n2)cc1	0	86*	-18	0
COc1ccc2cc3cc(C(=O)Nc4ccccc4N4CCN(C)CC4)oc3nc2c1	-2	86*	9	0
Cn1cc(Cl)c(C(=O)NNC(=S)NCc2ccco2)n1	0	-1	4	0
O=c1cc(NS(=O)(=O)c2ccccc2)nc(SCc2c(Cl)cccc2Cl)[nH]1	-2	80*	-1	0
Cc1ccc2cc(CN(Cc3ccco3)C(=O)NCc3ccccc3)c(=O)[nH]c2c1C	2	9	13	0
CCOC(=O)/C(C#N)=C/c1ccc(-c2ccsc2C(=O)OC)o1	4	74*	-25	0
COc1ccc(N2C(=O)CC(Sc3ncn[nH]3)C2=O)c(OC)c1 (stereo unspecified)	-1	91*	2	0
COc1ccccc1N1C(=O)CC(Sc2nc(C)cc(C)n2)C1=O (stereo unspecified)	0	-6	-3	0
Cn1nc(-c2ccccc2)c(N2CCCCC2)cc1=O	1	2	-11	0
NC(=O)C(c1ccc(Cl)cc1)c1ccc(Sc2ccc(Cl)cc2)nn1 (stereo unspecified)	-3	83*	2	0
COc1ccc(C(=O)OCC(=O)Nc2cc(C)on2)c(OC)c1OC	1	8	1	0
Cc1ccccc1NC(=O)Cn1nnc2c(cnn2-c2ccc(F)cc2)c1=O	-1	36	-4	0
Cc1ccc(N2CCN(C(=O)c3ccccc3F)CC2)c(C)c1	-1	93*	-1	0
CN(C)S(=O)(=O)c1ccc(Nc2ccc(-c3ccc4c(c3)OCCO4)nn2)cc1	0	18	-14	0
Cn1c(=O)c(C(=O)Nc2ccccc2S(N)(=O)=O)c(O)c2ccccc21	0	56	-1	/
CCOc1ccc(/C=C/c2c([N+](=O)[O-])c(=O)n(C)c(=O)n2C)cc1	-1	14	-5	0
COc1ccc2c(c1)OC13CCCCC1C2C(C(=O)c1ccccc1)C(=O)N3 (stereo unspecified)	-3	30	-2	0
Cn1c(=O)[nH]c(=O)c2c1nc(CN1CCN(c3cccc(Cl)c3)CC1)n2CCc1ccccc1	-1	82*	-8	0
CCCCN(CCCNC(=O)CN1C(=O)COc2ccccc21)c1ccccc1	0	74*	7	0
CCC1CCCCN1C(=O)c1cccc(S(=O)(=O)Nc2cc(C(F)(F)F)ccc2Cl)c1 (stereo unspecified)	1	33	-12	0
O=C(Cc1cccs1)Nc1nnc(SCc2ccc(Br)cc2)s1	1	76*	-6	0
CCOC(=O)c1ccccc1NC1c2ccccc2C(=O)N1c1ccc(C)cn1 (stereo unspecified)	-1	85*	-2	0
C(=C\c1ccc2ccccc2n1)/c1ccccc1	0	71*	-3	/
SMILES	S1P4 ag	CHOP inh	S1P4 antag	Hsp70 act
CC1(C)Cc2c(sc3nc(N/N=C/c4ccccc4)[nH]c(=O)c23)CO1	1	81*	-14	0
COc1cc(NC(=O)COC(=O)/C=C/c2c(C)nn(C3CCS(=O)(=O)C3)c2Cl)cc(OC)c1OC (stereo unspecified)	1	4	0	0
Cc1ccc(C)c(S(=O)(=O)Nc2ccccc2C(=O)Nc2cc(C)on2)c1	-1	-4	12	0
Cc1ccc(OC2=NS(=O)(=O)c3ccccc32)cc1	1	19	12	0
Cc1ccc(C(=O)N/N=C/c2ccc([N+](=O)[O-])s2)cc1	2	70*	-13	-1
Cc1noc(C)c1C(=O)Nc1nc(C23CC4CC(CC(C4)C2)C3)cs1	0	83*	3	0
O=C(Nc1ccccc1)c1ccccc1Oc1ccc(C(F)(F)F)cc1[N+](=O)[O-]	1	71*	-13	0
O=C1c2ccccc2C2=Nc3ccccc3SC(c3cccc(F)c3)C12 (stereo unspecified)	0	74*	-6	0
CC1C(c2ccccc2)N(C)C(c2ccccc2)CC1(O)c1ccccc1 (stereo unspecified)	-4	85*	4	0
CN(C1=C(NC(=O)c2ccccc2)C(=O)c2ccccc2C1=O)C1CCS(=O)(=O)C1 (stereo unspecified)	-2	107*	-10	0
CC(C)(C)c1cccc(/C=N/O)c1O	2	75*	7	0
CC(=O)Cc1nsc(Nc2ccc(Cl)cc2)n1	0	-14	0	0
CC1(C)CCc2c([nH]c3ccccc3c2=O)O1	0	19	-4	0
